Test results published in PMC5540273 (PLoS ONE, 2017).

The compounds below were run on CAMK1G. Settings: concentration: 1 μM, replicates: in singlicate; n = 1.
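Note: KINOMEscan kinase panel screen.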

SMILES | %Inh
COC(=O)c1c(-c2ccccc2)c2cc(Cl)ccc2c(=O)n1Cc1ccc(S(C)(=O)=O)cc1 | 9%
CC(C)N1CCC(n2cnc(-c3ccc(F)cc3)c2-c2ccnc(N)n2)CC1 [SB-223132] | 0%
Nc1n[nH]c2nnc(-c3ccccc3)cc12 [SB-517389] | 0%
C[C@H]1CC[C@@H](C(=O)Nc2ccccc2)CN1c1cc(-c2ccc3c(N)n[nH]c3c2)nc(N)n1 [GSK2283293] | 0%
CN1CCC(n2cnc(-c3ccc(F)cc3)c2-c2ccnc(NC3CCNCC3)n2)CC1 [SB-229482] | 2%
Fc1cccc(COc2ccc(Nc3ncnc4sc(-c5ccc[nH]5)cc34)cc2Cl)c1 [GW707818] | 0%
O=C(Nc1ccccc1F)NC1CCN(c2ccnc(Nc3ccc(F)cc3)n2)C1 (stereo not drawn) [GSK1379722] | 0%
Clc1ccc(-c2cc(-c3c[nH]nc3-c3ccccn3)ccn2)cc1 [GW681251] | 0%
COc1cc2ncnc(Nc3ccc(OCc4ccccc4Br)c(Cl)c3)c2cc1OC.Cl [GI261590] | 0%
Cl.Cl.c1ccc(-c2cc3ccncc3cc2OC2CCNCC2)cc1 [GSK1122999] | 29%

The compounds below were run on CAMK1. Settings: concentration: 1 μM, replicates: in singlicate; n = 1.

SMILES | %Inh
Oc1ccc2ncnc(Nc3ccc(OCc4ccccc4)cc3)c2c1 [GI262866] | 17%
FC(F)(F)c1ccc(-c2cc(-c3c[nH]nc3-c3ccccn3)ccn2)cc1 [GW599550] | 23%
CCc1nc(-c2cccc(C)c2)c(-c2ccnc(NC(=O)c3ccccc3)c2)s1 | 13%
CN1c2ccc(-c3ccc(C(=O)NCCO)cc3)cc2-c2[nH]ncc2S1(=O)=O | 49%
O=C(c1ccc(-c2cc(-c3c[nH]nc3-c3ccccn3)ccn2)cc1)N1CCCC1 [GW792479] | 32%
COc1ccc(-c2oc3ncnc(N)c3c2-c2ccc(OC)cc2)cc1 [SB-589132] | 19%
CCc1nc(-c2cccc(N(C)S(=O)(=O)c3ccccc3)c2)c(-c2ccnc(Nc3ccc(N4CCN(C(C)=O)CC4)nc3)n2)s1 [GSK1645895] | 45%
Fc1cccc(COc2ccc(Nc3ncnc4cc[nH]c34)cc2Cl)c1 | 29%
Cl.c1ccc(Cn2ncc3cc(Nc4ncnc5ccccc45)ccc32)cc1 [GW273749] | 28%
COC(=O)c1cccc(NC(=O)NCCNc2ccnc(Nc3ccc(F)cc3)n2)c1 [GSK1379883] | 27%
Cl.c1ccc(Cn2ccc3cc(Nc4ncnc5ccccc45)ccc32)cc1 [GW275568] | 24%
COc1ccc(Nc2nccc(N3CCC(NC(=O)c4cccc(NC(C)=O)c4)C3)n2)cc1 (stereo not drawn) [GSK1379732] | 13%
Nc1nccc2scc(-c3ccc4c(c3)CCN4C(=O)Cc3cc(F)ccc3F)c12 [GSK2587663] | 29%
Fc1ccc(Nc2nccc(-c3c(-c4ccc(Cl)cc4)nn4ncccc34)n2)cc1F [GW829058] | 22%
CS(=O)(=O)CCNCc1ccc(-c2ccc3ncnc(Nc4ccc(OCc5ccccc5)c(Cl)c4)c3c2)o1.Cl [GW574783] | 14%
Cn1ccc2ncnc(Oc3ccc(NC(=O)Nc4cccnc4)c(Cl)c3)c21 | 21%
COc1ccc(NC(=O)c2ccc(-c3cc(-c4nnc(C)o4)ccc3C)cc2)cc1 [GW595885] | 4%
NC(=O)c1sc(-n2cnc3ccccc32)cc1OCc1ccccc1F [GSK1024306] | 0%
Fc1ccc(-c2ncn(CCCNCc3ccccc3)c2-c2ccncc2)cc1 | 2%
CCC(CC)(CC)n1cnc2c(N)ncnc21 [SKF-97620] | 3%
N#Cc1ccc(Oc2ccc(Nc3ncnc4cc[nH]c34)cc2Cl)cc1 | 24%
O=C(Nc1n[nH]c2nc(-c3ccco3)c(Br)cc12)c1ccc(CN2CCCC2)cc1.O=C(O)[C@H](O)[C@@H](O)C(=O)O [SB-742352] | 0%
O=C(NCCCN1CCCC1=O)c1cnc(NCc2cc(Cl)ccc2Cl)nc1NC1CCNCC1 | 0%
O=C(Nc1ccccc1)Nc1ccc(Oc2ccc3nccn3n2)cc1 | 0%
CCCc1ccc(S(=O)(=O)NC2CCN(c3ccnc(Nc4ccc(OC)cc4)n3)C2)cc1 (stereo not drawn) [GSK1379737] | 5%
COC(=O)c1c(-c2ccccc2)c2cc(Cl)ccc2c(=O)n1Cc1ccc(S(C)(=O)=O)cc1 | 2%
